Drawing on PubChem BioAssay (NCATS), this text covers Potency and activity change, negative = inhibition for 40 compounds.

Records with an inconclusive call do not appear. Entries that show only a call come without a potency. A number with no mark means an inactive call. Calls of active or inactive are those of the source. The call rests on the fitted dose curve; in most records, active means well fitted inhibition curve with a large enough effect; inconclusive means small, poorly fitted or top-dose-only effect; inactive means no such curve, though single readings can be large or run the other way.
Potency means the concentration at half of the fitted maximal effect.

This test concerns the target Retinaldehyde dehydrogenase 3 (Homo sapiens) (UniProt P47895). Briefly: qHTS for Inhibitors of the Aldehyde Dehydrogenase Family (ALDH1A3) Validation screen (AID 2061312). Further: nearly all actives have a fitted effect of over 45% in size. To be noted: ALDH1A3 enzyme inhibition qHTS validation, fluorescence; series mostly up to 84.7 µM.
As for `Nc1nc(CC(=O)Nc2ccc(CCNCC(O)c3ccccc3)cc2)cs1` (stereo not given), the Potency result is “inactive”.
Still for that read-out and setting: the result for `COCc1c(Cl)ccc2c1CC[C@H]2c1ncc[nH]1` reads “inactive”; that for `O=C(Nc1ccc(F)cc1)N1CCc2ccccc2C1c1ccc(C(F)(F)F)cc1` (stereo not given), “inactive”.
With `NCc1c[nH]c(=S)n1[C@@H]1CCc2c(F)cc(F)cc2C1`, the Potency entry was “inactive”.
The same measure, in the same setting: the result for `Nc1nc2c(c(N3CCNCC3)n1)CCC1=C2[C@@H]2CCCC[C@@H]2O1` reads “inactive”; that for `C[C@H](Nc1cc2c(-c3ccc4c(c3)OCO4)noc2cn1)c1ccccc1`, “inactive”; that for `COC(=O)C(Cc1ccc(OCCn2c(=O)sc3cc(C(=O)c4ccccc4)ccc32)cc1)C(=O)OC`, “inactive”.
Still for that read-out and setting: with `Cc1nc2n(c(=O)c1CCN1CCC(c3noc4cc(F)ccc34)CC1)CCC[C@H]2O` the entry was “inactive”.
Still for that read-out and setting: with `CCOc1ccc(-n2c([C@@H](C)N(Cc3cccnc3)C(=O)Cc3ccc(OC(F)(F)F)cc3)nc3ncccc3c2=O)cc1` the entry was “inactive”; with `O=C1N=C(N2CCOCC2)CN1c1ccc(Cl)cc1`, “inactive”.
As to `CO[C@@H]1[C@@H](O[C@H]2O[C@@H](C)[C@H](O[C@@H]3C[C@](C)(O)[C@H](O)[C@@H](C)O3)[C@@H](N(C)C)[C@@H]2O)[C@@H](CC=O)C[C@@H](C)[C@@H](O[C@H]2CC[C@H](N(C)C)[C@H](C)O2)/C=C/C=C/C[C@@H](C)OC(=O)C[C@H]1O`, the Potency result is “inactive”.
On to `O=C(Nc1cccnn1)N1CCN(c2nccc(-c3ccc(F)c(F)c3)n2)CC1`, for which the Potency entry was “inactive”.
As for `Cn1c(SCC(=O)N2CCC[C@H]2C(=O)Nc2ccccc2-c2ccccc2)nc2ccccc21`, the Potency result is “inactive”.
Consider `N[C@@H](CC(=O)Nc1ccc(Oc2cc(F)c(F)cc2Br)cc1)C(=O)O`, for which the Potency result is “inactive”.
The same measure, in the same setting: with `CCC(C)n1cc(C)c2c(C(=O)NCc3c(C)cc(C)[nH]c3=O)cc(-c3ccc(N4CCNCC4)nc3)cc21` (stereo not given) the entry was “inactive”; with `O=C(NCc1ccccc1)c1ccc2c(=O)n(-c3cccc(C(F)(F)F)c3)c(=S)[nH]c2c1`, “inactive”.
Same read-out and setting: the result for `O=C(c1c2ccccc2cc2ccccc12)N1CCC(N2CCC[C@@H](C(=O)N3CCOCC3)C2)CC1` reads “inactive”; that for `C[C@@H]1C(=O)O[C@H]2[C@@H](O)C34[C@H]5C[C@@H](C(C)(C)C)C36[C@@H](OC(=O)[C@@H]6O)O[C@@]4(C(=O)O5)[C@@]12O` (stereo not given in full), “inactive”.
Same read-out and setting: with `CO[C@H]1C=CO[C@@]2(C)Oc3c(C)c(O)c4c(O)c(c5c(c4c3C2=O)NC2(CCN(CC(C)C)CC2)N=5)=NC(=O)C(C)=CC=C[C@H](C)[C@H](O)[C@@H](C)[C@@H](O)[C@@H](C)[C@H](OC(C)=O)[C@H]1C` the entry was “inactive”; with `Cc1onc(-c2c(Cl)cccc2Cl)c1CC(=O)NCc1ccc(OCC(F)(F)F)nc1`, “inactive”.
Turning to `O=c1cc(N2CCOCC2)nc2c3ccccc3ccn12`, the Potency entry is “inactive”.
Still for that read-out and setting: with `CCO[C@H]1CN(C2CCC(O)(c3ccc4c(c3)OCO4)CC2)C[C@@H]1NC(=O)CNC(=O)c1cccc(C(F)(F)F)c1` (stereo not given in full) the entry was “inactive”; with `CCCSc1nc(NC2CC2c2ccc(F)c(F)c2)c2nnn(C3CC(OCCO)C(O)C3O)c2n1` (stereo not given), 31.6 µM (active).
Same read-out and setting: the result for `OCC(Cc1ccccc1)Nc1nc(Oc2ccc3c(c2)CCC3)nc2c1ncn2Cc1ccc(-c2ccccc2)cc1` (stereo not given) reads “inactive”.
Same read-out and setting: with `Cc1cc(-n2c(=O)[nH]c(=O)n(C)c2=O)ccc1Oc1ccc(SC(F)(F)F)cc1` the entry was “inactive”; with `C(#Cc1cccc(CN2CCOCC2)c1)CCN1CCCCC1`, 20 µM (active); with `CNc1ccc([N+](=O)[O-])cc1-n1cnc(-c2ccc(C(F)(F)F)cc2)c1`, “inactive”.
As to `Clc1ccc2c(c1)C1=NCCN1c1c(-c3noc(C4CC4)n3)ncn1-2`, the Potency entry was “inactive”.
In the case of `Cc1onc(-c2ccccc2)c1C(=O)N1CCN(c2ccc([N+](=O)[O-])cc2Cl)CC1`, the Potency result is “inactive”.
On the same count and under the same terms, with `CC(=O)O[C@]1(C(C)=O)CC[C@H]2[C@@H]3C[C@H](C)C4=CC(=O)C=C[C@]4(C)[C@@]3(F)[C@@H](O)C[C@@]21C` the entry was “inactive”.
Still for that read-out and setting: with `CC(C)S(=O)(=O)NC[C@H](C)c1ccc(-c2ccc(CCNS(C)(=O)=O)cc2)cc1` the entry was “inactive”; with `CC(C)(N)c1ncc(-c2ccc(OC(F)(F)F)cc2)[nH]1`, “inactive”.
Turning to `CCOC(=O)[C@H](CCc1ccccc1)CC1(C(=O)N[C@H]2CCc3ccccc3N(CC(=O)O)C2=O)CCCC1`, the Potency entry is “inactive”.
Same read-out and setting: the result for `O=C(NCC1CCN(Cc2cccc(Cl)c2)CC1)[C@@H]1CCCN(c2ncnc3c2nc2n3CCCC2)C1` reads “inactive”.
The same measure, in the same setting: with `COc1cc2c(Nc3cc(F)c(Cl)c(Cl)c3)ncnc2cc1OCC1CCCN(C)CCC1` the entry was “inactive”.
Same read-out and setting: the result for `CON(C)C(=O)[C@H](O)[C@H](Cc1ccccc1)NC(=O)c1cc2cc(Cl)ccc2[nH]1` reads “inactive”.
As to `COC1CCN(c2cccc(-c3cc(NC(C)=O)nc(-n4nc(C)cc4C)n3)n2)CC1`, the Potency entry is “inactive”.
Take `CC(OC1OCCN(Cc2n[nH]c(=O)[nH]2)C1c1ccc(F)cc1)c1cc(C(F)(F)F)cc(C(F)(F)F)c1` (stereo not given): the Potency result was “inactive”.
As to `CN(C)C(=O)NC1CCC(CCN2CCN(c3cccc(Cl)c3Cl)CC2)CC1` (stereo not given), the activity change, negative = inhibition was 7.05% [at 20.1 µM].
For `CN(C)c1nc(Cc2ccc(NC(=O)c3ccc4ccccc4c3)cc2)nc(Cl)c1CC(=O)O`, the Potency result is “inactive”.
